Compound activity (PubChem BioAssay)
CHO-K1 Ca ag – counter-screen for M1 agonists: effect in parental CHO-K1 cells; Fluo-8 calcium fluorescence; scaled to maximal ATP response, vehicle zero; activation, % at 3 µM; 360,000 tested, 0.48% active; AID 602248, 2012; in the data active = activation above about 15%;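 also: untransfected CHO-K1 host cells lacking M1 receptor as counterscreen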
CHO-K1 Ca antag – counter-screen for M1 antagonists: effect in parental CHO-K1 cells; ATP-induced calcium, Fluo-8 fluorescence; inhibition, % at 3 µM; 360,000 tested, 0.6% active; AID 602250;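 active = inhibition above a per-plate cutoff, the plate's mean sample inhibition plus 3 SD, cut at about 24% in these data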
CHRM1 antagonist – human M1 muscarinic receptor antagonists, primary screen, CHO-K1 cells, Fluo-8 calcium fluorescence, 1536-well; Muscarinic acetylcholine receptor M1 (Homo sapiens), P11229; CHO-K1 hM1, ACh EC80 antagonist; AID 588852, 2011; 360,000 tested, 1.3% active; inhibition, % at 3 µM;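 active = percent inhibition above its own plate's cutoff, namely the mean of that plate's compound wells plus 3 SD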;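 also: peak over basal fluorescence ratio during 140 s after agonist addition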
Target sequence (P11229 whole entry, looked up): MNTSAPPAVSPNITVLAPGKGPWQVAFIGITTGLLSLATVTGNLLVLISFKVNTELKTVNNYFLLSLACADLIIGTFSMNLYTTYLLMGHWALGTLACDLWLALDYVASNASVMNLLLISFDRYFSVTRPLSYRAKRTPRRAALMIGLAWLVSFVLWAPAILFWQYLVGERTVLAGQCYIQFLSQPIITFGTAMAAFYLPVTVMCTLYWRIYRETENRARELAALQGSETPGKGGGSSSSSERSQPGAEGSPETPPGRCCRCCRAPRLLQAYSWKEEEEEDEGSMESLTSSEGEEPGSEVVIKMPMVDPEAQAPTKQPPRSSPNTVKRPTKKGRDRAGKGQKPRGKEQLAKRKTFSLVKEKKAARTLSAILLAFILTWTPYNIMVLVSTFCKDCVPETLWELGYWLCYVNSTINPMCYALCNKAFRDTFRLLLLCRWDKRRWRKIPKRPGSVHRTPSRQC
M1 PAM parental – nonselective calcium activators in parental CHO-K1 cells, primary screen, counter-screen for M1 PAM project, cell-based, Fluo-8 calcium fluorescence, full deck, 1536-well. ATP EC20; 0% at ATP EC20, 100% at ATP max. activation, % at 3 µM. 360,000 tested, 0.02% active. AID 602247, 2012;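 active = activation above the run cutoff, the mean activation of all test compounds plus 3 SD, cut at about 40% in these data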;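 also: peak over basal fluorescence ratio in a 140 s read after ATP addition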
M1 ag – human M1 muscarinic receptor agonists, primary screen, Fluo-8 calcium fluorescence, CHO-K1 cells, HTS. CHO-K1 hM1, agonist mode; 0% DMSO, 100% acetylcholine EC100. 360,000 tested, 0.33% active. AID 588814, 2011. activation, % at 3 µM;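 active = activation above the run's mean compound activation plus 3 SD, cut at about 16% in these data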;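 also: peak over basal fluorescence ratio within a 140 s kinetic read after compound addition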
M1 PAM – human M1 muscarinic receptor positive allosteric modulators, primary screen, CHO-K1 cells, Fluo-8 calcium fluorescence, 1536-well | CHO-K1 hM1, ACh EC20; 0% = ACh EC20, 100% = maximal ACh | Muscarinic acetylcholine receptor M1 (Homo sapiens), P11229 | 360,000 tested, 0.088% active | AID 588819, 2011 | activation, % at 3 µM; in the data active = activation above about 19%, passing the limit was not always enough
Hits are given with their value; n = inactive. Shown are actives, neighbours in structure and some others; about 2.4% of the full set was active somewhere.

SMILES	CHO-K1 Ca ag	CHO-K1 Ca antag	CHRM1 antagonist	M1 PAM parental	M1 ag	M1 PAM
C=CC[C@@H](CC(=O)N(CCO)Cc1ccccc1)C(=O)NC[C@@H](OC(=O)[C@@H](CC=C)Cc1ccc(F)cc1)c1ccccc1	n	n	n	n	n	n
CC(C)CC1CCCCC1OC(=O)C[N+]1(C)CCCCC1 (stereo not given)	n	n	96	n	n	n
CCOc1ccccc1NC(=O)CN(c1ccc(C)cc1)S(=O)(=O)c1c(C)n[nH]c1C	n	n	20	n	n	n
COCCN1CCC(CNCc2cn(-c3cc(C)ccc3C)nc2-c2ccccc2)C1 (stereo not given)	n	26	n	n	n	n
CCOC(=O)C1CCCN(C(=O)c2cc(COc3ccc(C)nc3)on2)C1 (stereo not given)	n	n	n	n	27	n
Cn1c(CSCc2ccc(F)cc2)nnc1SCC(=O)Nc1nccs1	n	26	n	n	n	n
Cc1cc(C)nc(NC(=O)c2cc(Br)ccc2Cl)n1	n	n	n	n	n	n
CN(C)CCCOC(=O)C1c2ccccc2Oc2ccccc21	n	n	97	n	n	n
CC(C)(C)Cc1c(-c2ccc(Br)cc2)nc2ccc(Cl)cn12	n	n	26	n	n	n
O=C(CSc1ccc2nnc(CCNS(=O)(=O)c3ccccc3)n2n1)Nc1nc2ccccc2s1	n	n	n	n	n	n
COc1ccc(/C=N/N=C2/NC(=O)C(CC(=O)O)S2)cc1OS(=O)(=O)c1ccccc1 (stereo not given)	n	n	n	n	n	n
CN(C)S(=O)(=O)c1cccc(COC(=O)c2cnccn2)c1	n	n	n	n	n	n
CN(Cc1ccc(Cl)cc1Cl)C(=O)C1CSC2(C)CCC(=O)N12 (stereo not given)	n	n	n	n	n	n
C/C(=N\NC(=O)Cn1c(-c2ccccn2)nc2ccccc21)c1ccccc1	n	26	n	n	n	n
Cc1nonc1OCCNC(=O)C12CC3CC(CC(C3)C1)C2	n	n	n	n	n	n
O=C(Nc1ccc(Oc2cccnc2)cc1)C1CCN(Cc2cccc(Cl)c2)CC1	n	n	n	n	n	n
O=c1oc2c3c4c(cc2c(C(F)(F)F)c1CCN1CCOCC1)CCCN4CCC3	25.7	n	n	n	25.1	n
O=C(NCC(c1ccco1)N1CCc2ccccc21)C(=O)Nc1ccccc1 (stereo not given)	n	25	n	n	n	n
C=CCN(CC=C)C(=O)CCc1nnc(CCc2c[nH]c3ccccc23)o1	n	n	n	n	n	n
O=C(O)CC1(CC(=O)N2CCOCC2)CCCC1	n	n	n	n	n	n
Cc1cc2c(cc1C)N(C(=O)CSc1nncn1C)C(C)(C)c1ssc(=S)c1-2	n	n	n	n	n	n
COc1cc(OC)cc(C(=O)N2CCN(Cc3ccccc3Br)CC2)c1	n	n	n	n	n	n
O=C1CSC(=Nc2ccc(Cl)cc2)N1Cc1ccco1	n	29	n	n	n	n
O=C(Nc1ccccc1)/C(=C\c1ccc(F)cc1)NC(=O)c1ccco1	n	n	n	n	n	n
COC1OC(CO)C(O)C(O)C1O (stereo not given)	n	n	n	n	n	n
SMILES	CHO-K1 Ca ag	CHO-K1 Ca antag	CHRM1 antagonist	M1 PAM parental	M1 ag	M1 PAM
NC(=O)c1ccsc1NC(=O)COC(=O)/C=C/c1ccccc1	n	27	50	n	n	n
O=C(COC(=O)c1ccccc1NCCO)NCc1cccs1	n	n	n	n	n	n
CC(C)c1cc(N2CCC(=O)NC2=O)cc(C(=O)O)c1O	18	n	n	n	n	n
COc1ccc(C(=O)c2cn(-c3cccc(Br)c3)nc2C(C)=O)cc1	n	n	n	n	n	n
CCOc1ccc(N2C(=O)/C(=C/c3ccco3)N(C)C2=S)cc1	n	27	n	n	n	n
C=Cc1ccc(C(=O)N2CCCC(Nc3ccc4c(c3)OCCO4)C2)cc1 (stereo not given)	n	n	n	n	n	n
C[C@@H]1CN([C@H](C)CO)C(=O)CCCn2cc(nn2)CO[C@H]1CN(C)C(=O)c1ccccc1	n	n	n	n	n	n
COC(=O)C1=NN(C(=O)c2cccc(Br)c2)C(O)(c2ccc(Cl)cc2)C1 (stereo not given)	n	n	n	n	42	n
OC(CCCN1CCCCC1)(c1ccccc1)c1ccc(C(F)(F)F)cc1 (stereo not given)	n	n	82	n	n	n
Nc1nc(N2CCN(c3ccccn3)CC2)nc2ccccc12	n	n	36.5	n	n	n
Cc1ccc(-c2c(C(=O)N/N=C/c3ccoc3)nnn2-c2nonc2N)cc1	n	n	n	n	n	n
O=C(COc1ccc(Cl)cc1)NC1CCSC1=O (stereo not given)	n	n	n	n	n	n
Cc1cccc(CSC2=NCCN2S(=O)(=O)c2ccc(F)cc2)c1	n	n	39	n	n	n
NS(=O)(=O)c1ccc(CCNC(=O)CCCCCn2c(=S)[nH]c3ccc(Br)cc3c2=O)cc1	n	n	40.9	n	n	n
CN(C)S(=O)(=O)c1cccc(C(=O)OCC(=O)Nc2sccc2C(N)=O)c1	20.9	n	37.2	n	n	n
Cc1ccc(-n2c(-c3ccccc3)c[n+]3c2CCc2ccccc2-3)c(C)c1	n	n	55	n	n	n
Cn1c(=O)c2c(nc(SCCN3CCCCC3)n2Cc2ccccc2)n(C)c1=O	n	n	39.1	n	n	n
Cc1ccc2c(c1)N(CCC(=O)NCCCN1CCCC1)C(=O)C(C)O2 (stereo not given)	n	n	n	n	n	n
CCC(C)c1ccccc1OCCOCCN1CCCC1 (stereo not given)	n	n	n	n	n	n
CCOC(=O)C1(Cc2ccccc2)CCCN(Cc2cccc(C(C)=O)c2)C1 (stereo not given)	15.6	n	n	n	n	n
c1ccc(-c2ccncn2)cc1	n	n	n	n	n	n
COc1ccc(C(CNC(=O)c2cc3c(s2)CCC(C)C3)N2CCCC2)cc1 (stereo not given)	n	n	n	n	n	n
COc1ccc(C2C(C(=O)N3CCCC3)c3cc(OC)c(OC)cc3C(=O)N2C)cc1 (stereo not given)	n	25.8	n	n	n	n
Cc1nc2ccc(NS(=O)(=O)c3ccc4c(c3)OCCO4)cc2s1	n	n	31.2	n	n	n
CCCCN(CC)CCCNC(=O)C1CCN(c2ncnc3c2sc2cccc(F)c23)CC1	n	n	42.0	n	n	n
CCOC(=O)c1nonc1NC(C)=O	n	n	n	n	n	n
O=C(Nc1ccccc1F)C1CCCN1S(=O)(=O)c1cccc2nsnc12 (stereo not given)	n	58.2	n	n	n	n
